Set-up in all cases: scale not given: direction of the effect not stated beside the values
Assay [1] addresses Protein translocase subunit SecA (Escherichia coli (strain K12)) (UniProt P10408). Description: Assay to Identify E. coli SecA ATPase Inhibitors. It is filed as functional. The conditions noted are these: 30 µM.
Assay [2] deals with T1, Ubiquitin-activating enzyme e1, putative (Leishmania donovani (strain BPK282A1)) (UniProt E9BSI1).
T1 sequence (whole entry): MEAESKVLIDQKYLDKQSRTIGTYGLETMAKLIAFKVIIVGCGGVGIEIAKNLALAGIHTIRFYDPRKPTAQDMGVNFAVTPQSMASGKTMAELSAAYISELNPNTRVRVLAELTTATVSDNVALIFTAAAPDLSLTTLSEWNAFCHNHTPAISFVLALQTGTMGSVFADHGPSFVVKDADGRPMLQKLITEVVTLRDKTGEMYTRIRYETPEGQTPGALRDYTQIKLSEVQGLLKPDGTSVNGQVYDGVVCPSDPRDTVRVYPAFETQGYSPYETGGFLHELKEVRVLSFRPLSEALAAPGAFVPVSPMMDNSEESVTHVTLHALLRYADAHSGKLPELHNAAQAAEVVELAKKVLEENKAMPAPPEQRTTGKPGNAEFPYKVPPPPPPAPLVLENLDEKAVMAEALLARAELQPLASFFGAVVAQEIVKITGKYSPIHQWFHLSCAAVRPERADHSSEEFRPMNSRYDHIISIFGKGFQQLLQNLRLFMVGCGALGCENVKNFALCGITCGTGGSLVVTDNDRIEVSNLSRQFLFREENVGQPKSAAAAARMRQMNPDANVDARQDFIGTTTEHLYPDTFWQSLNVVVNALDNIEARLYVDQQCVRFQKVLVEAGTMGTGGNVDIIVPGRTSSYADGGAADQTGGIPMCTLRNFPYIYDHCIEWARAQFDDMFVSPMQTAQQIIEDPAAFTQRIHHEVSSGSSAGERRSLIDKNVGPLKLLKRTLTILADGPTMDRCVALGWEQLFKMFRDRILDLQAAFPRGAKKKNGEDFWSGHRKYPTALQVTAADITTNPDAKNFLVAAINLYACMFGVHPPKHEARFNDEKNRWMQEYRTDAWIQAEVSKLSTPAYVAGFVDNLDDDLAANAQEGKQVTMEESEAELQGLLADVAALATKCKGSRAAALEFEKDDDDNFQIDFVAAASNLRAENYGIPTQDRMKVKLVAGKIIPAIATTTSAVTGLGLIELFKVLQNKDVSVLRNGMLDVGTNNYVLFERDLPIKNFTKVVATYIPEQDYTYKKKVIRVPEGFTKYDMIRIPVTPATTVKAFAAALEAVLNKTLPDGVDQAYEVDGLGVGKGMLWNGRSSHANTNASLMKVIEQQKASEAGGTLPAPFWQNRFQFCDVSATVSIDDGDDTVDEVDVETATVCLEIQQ
Briefly: Leishmania donovani Ubiquitin Activating Enzyme (LdE1). It is filed as functional. The conditions noted are these: 30 µM.

The target in assay [3] is AMP-activated protein kinase, AMPK (Homo sapiens) (UniProt P54646+O43741+P54619+Q9UGJ0+Q9Y478+Q13131+Q9UGI9). Briefly: AMP-dependent Kinase enzyme assay. An in vitro enzyme assay that detects ADP turnover that is directly proportional to AMPK activity. This uses naive AMPK that is activated during the assay with MK-8722. It is filed as functional. The note with it: 30 µM.

Assay [4] deals with Sialic acid-binding Ig-like lectin 9 (Homo sapiens) (UniProt Q9Y336). Briefly: Hs-Siglec9 ALPHAscreen SOP 20170721. The conditions noted are these: 10 µM. For orientation: Bead proximity is the source of the signal in Alpha formats.
Sequence of Sialic acid-binding Ig-like lectin 9 (Homo sapiens) (Q9Y336 whole entry): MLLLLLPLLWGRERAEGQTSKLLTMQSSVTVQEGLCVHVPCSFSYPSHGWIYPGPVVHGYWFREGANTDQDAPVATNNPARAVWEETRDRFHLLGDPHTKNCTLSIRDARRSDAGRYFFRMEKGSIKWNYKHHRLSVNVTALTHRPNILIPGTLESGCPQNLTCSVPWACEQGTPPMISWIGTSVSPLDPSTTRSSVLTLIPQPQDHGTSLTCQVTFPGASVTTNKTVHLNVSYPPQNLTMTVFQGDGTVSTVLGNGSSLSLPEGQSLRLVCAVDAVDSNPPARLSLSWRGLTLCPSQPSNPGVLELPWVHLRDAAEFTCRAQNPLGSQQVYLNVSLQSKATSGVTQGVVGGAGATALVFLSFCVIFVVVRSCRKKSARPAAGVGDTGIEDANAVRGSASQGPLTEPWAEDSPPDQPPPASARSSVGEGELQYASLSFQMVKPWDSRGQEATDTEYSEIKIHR
Another assay deals with Trypanosoma cruzi. Description: Trypanosoma cruzi phosphomannomutase and mannose-1-phosphate guanylyltransferase assay. In kind it is functional. The conditions noted are these: 10 µM.
The target of assay [5] is T2, Arginase-2, mitochondrial (Homo sapiens) (UniProt P78540).
T2 sequence (whole entry): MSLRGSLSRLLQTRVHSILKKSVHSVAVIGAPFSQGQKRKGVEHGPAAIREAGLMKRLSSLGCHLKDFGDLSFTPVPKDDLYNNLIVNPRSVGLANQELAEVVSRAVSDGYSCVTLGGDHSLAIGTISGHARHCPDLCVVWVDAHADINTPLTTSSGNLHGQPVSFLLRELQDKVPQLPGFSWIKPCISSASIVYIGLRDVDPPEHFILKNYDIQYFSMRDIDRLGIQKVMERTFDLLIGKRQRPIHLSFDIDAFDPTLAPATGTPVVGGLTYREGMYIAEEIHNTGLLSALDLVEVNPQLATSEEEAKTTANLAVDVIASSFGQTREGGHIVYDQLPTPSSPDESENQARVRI
Description: in vitro enzyme assay to detect the production of urea directly proportional to the activity of Arginase II. Note: in the data most compounds retested in dose-response had high values. It is filed as functional. The conditions noted are these: 33.3 µM.

The target in assay [6] is T3, Proteasome subunit beta (Trypanosoma cruzi) (UniProt O96673).
T3 sequence (whole entry): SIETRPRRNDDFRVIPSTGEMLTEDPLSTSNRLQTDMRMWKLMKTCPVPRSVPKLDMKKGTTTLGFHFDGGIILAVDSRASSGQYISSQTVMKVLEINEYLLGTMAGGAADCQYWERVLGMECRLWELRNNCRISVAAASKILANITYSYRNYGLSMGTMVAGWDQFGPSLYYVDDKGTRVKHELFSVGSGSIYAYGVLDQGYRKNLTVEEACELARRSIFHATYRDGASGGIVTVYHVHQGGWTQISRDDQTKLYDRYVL
Description: Trypanosoma cruzi proteasome chymotrypsin-like activity (TcProtChymo) assay. Note: in the data most compounds retested in dose-response had high values. In kind it is functional. The note with it: 9.37 µM.

The next assay is filed under the species Homo sapiens. Description: To identify inhibition of the IFN signalling (Jak-Stat) pathway via expression of an eGFP reporter gene under the control of an IFN-stimulated response element (ISRE) containing MxA promoter. It is filed as functional. The conditions noted are these: 30 µM. In general terms: Reporter assays use an easily measured gene product as a stand-in for the process of interest.

Assay [7] has as its target T4, Tyrosyl-tRNA synthetase, putative (Trypanosoma cruzi (strain CL Brener)) (UniProt Q4DSP6).
T4 sequence (whole entry): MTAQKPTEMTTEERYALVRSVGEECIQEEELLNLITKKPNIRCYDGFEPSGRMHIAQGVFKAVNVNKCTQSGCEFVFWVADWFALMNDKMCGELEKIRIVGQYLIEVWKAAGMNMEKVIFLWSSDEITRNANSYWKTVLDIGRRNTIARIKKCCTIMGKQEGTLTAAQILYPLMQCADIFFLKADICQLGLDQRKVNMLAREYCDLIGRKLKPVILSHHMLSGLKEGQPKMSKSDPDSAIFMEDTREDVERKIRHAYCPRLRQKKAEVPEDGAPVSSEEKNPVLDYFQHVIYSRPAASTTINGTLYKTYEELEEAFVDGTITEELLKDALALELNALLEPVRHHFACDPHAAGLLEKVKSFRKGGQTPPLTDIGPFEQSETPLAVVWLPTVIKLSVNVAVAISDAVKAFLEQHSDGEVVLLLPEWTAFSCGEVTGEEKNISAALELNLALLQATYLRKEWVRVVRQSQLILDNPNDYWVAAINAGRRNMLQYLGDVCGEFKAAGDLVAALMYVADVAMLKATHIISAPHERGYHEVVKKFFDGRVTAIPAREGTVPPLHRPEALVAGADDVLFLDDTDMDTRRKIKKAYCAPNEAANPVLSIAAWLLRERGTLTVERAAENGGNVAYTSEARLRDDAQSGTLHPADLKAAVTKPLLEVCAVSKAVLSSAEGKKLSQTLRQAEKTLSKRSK
Description: Trypanosoma cruzi tyrosyl tRNA synthetase (TcYRS) _High Tyrosine SOP. Note: in the data most compounds retested in dose-response had high values. In kind it is functional. The note with it: 30 µM.

For assay [8], the target named is T4, Tyrosyl-tRNA synthetase, putative (Trypanosoma cruzi (strain CL Brener)). Briefly: Trypanosoma cruzi tyrosyl tRNA synthetase (TcYRS) SOP. It is filed as functional. The conditions noted are these: 30 µM.
Assay [9] concerns the target Chromo domain-containing protein 1 (Saccharomyces cerevisiae (strain ATCC 204508 / S288c) (Baker's yeast)) (UniProt P32657). Briefly: ScCHD-1 Enzyme Inhibition Assay. Note: in the data most compounds retested in dose-response had high values. The note with it: 30 µM. In kind it is functional.

For some of these results: Results with a measured potency or affinity are listed apart.

Sequence of Chromo domain-containing protein 1 (Saccharomyces cerevisiae (strain ATCC 204508 / S288c) (Baker's yeast)) (P32657 whole entry, the tested form may be a part): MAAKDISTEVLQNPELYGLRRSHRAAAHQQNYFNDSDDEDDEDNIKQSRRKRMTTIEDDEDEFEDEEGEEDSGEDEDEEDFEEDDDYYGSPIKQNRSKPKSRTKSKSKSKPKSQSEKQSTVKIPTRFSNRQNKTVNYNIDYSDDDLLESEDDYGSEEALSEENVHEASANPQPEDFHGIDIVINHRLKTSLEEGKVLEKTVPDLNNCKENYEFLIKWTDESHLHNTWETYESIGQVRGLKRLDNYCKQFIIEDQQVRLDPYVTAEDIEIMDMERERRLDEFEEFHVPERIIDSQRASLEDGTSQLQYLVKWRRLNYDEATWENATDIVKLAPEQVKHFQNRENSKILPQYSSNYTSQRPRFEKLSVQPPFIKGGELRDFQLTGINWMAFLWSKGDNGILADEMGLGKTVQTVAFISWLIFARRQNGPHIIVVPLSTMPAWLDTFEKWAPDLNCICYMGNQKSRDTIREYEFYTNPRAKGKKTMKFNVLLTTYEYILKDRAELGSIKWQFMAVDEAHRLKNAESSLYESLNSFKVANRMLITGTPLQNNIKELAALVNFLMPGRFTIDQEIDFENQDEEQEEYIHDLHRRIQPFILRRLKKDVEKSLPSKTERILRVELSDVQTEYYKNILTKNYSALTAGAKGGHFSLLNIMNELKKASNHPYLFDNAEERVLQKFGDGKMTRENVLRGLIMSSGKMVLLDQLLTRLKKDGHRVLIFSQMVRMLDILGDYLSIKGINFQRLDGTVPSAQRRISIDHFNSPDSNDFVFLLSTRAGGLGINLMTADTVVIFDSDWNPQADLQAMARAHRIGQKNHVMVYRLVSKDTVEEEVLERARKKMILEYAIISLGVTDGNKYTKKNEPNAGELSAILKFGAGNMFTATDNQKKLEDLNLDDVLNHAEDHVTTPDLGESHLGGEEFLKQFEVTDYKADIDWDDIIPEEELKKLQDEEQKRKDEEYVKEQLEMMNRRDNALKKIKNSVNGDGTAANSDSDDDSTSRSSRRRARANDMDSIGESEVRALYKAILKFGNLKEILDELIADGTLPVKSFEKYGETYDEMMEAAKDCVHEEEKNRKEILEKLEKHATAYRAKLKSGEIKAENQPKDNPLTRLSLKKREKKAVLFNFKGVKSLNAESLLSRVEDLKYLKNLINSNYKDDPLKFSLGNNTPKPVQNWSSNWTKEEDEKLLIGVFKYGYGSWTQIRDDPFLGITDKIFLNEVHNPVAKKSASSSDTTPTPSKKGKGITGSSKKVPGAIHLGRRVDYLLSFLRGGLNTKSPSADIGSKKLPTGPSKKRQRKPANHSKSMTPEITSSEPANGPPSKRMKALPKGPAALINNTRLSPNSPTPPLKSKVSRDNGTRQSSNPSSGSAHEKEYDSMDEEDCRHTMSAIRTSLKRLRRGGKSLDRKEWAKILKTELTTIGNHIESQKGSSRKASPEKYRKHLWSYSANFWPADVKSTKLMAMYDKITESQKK
Sequence of Protein translocase subunit SecA (Escherichia coli (strain K12)) (P10408 whole entry): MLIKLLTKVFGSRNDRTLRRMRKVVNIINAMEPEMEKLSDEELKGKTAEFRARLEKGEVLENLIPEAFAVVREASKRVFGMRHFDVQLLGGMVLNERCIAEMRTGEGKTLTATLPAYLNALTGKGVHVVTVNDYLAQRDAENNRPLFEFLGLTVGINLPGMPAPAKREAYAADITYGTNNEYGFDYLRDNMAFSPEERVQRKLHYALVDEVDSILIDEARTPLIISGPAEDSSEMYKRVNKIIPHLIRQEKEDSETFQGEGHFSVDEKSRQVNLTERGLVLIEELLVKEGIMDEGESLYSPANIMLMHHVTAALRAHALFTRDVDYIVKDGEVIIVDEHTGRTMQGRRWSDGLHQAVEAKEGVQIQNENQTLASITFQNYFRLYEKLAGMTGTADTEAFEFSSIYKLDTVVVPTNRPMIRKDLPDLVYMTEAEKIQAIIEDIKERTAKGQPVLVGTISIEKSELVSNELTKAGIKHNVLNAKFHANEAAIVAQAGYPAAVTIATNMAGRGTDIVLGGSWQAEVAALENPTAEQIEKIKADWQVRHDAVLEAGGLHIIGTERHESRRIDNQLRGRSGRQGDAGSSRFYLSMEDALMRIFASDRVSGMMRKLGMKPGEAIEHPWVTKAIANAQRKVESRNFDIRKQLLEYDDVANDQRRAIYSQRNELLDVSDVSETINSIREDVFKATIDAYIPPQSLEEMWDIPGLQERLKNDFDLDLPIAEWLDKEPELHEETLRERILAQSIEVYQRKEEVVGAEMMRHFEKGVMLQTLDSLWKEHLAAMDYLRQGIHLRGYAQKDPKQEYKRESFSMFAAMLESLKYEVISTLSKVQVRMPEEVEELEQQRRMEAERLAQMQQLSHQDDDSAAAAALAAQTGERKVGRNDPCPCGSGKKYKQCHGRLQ

For `N#Cc1ccc(C(=O)N2CCC3(CC2)C(=O)Nc2ccccc23)cn1`, the Percent Effect in [1] is -4.93%; in assay [2] it was 8.11%; in assay [3] it was 0.0753%; in assay [4] it was 1.98%; with Trypanosoma cruzi it was -0.684%; in [5], 2.73%. The Percent Effect in [6] was 9.87%; in the assay filed under Homo sapiens it was 0.335%; in [7] it was 10.8%; in assay [8] it was 18.5%; in assay [9], -4.78%.

`CC(C)c1noc(C(C)N2CCN(Cc3ccco3)CC2)n1` (stereo unspecified): the Percent Effect in assay [1] is -1.82%; in assay [2] it was -7.89%; in [3], -0.515%; in assay [4], 3.05%; with Trypanosoma cruzi, 7.19%; in assay [5], -3.24%. Moreover, the Percent Effect in [6] is 2.45%; in the assay listed under Homo sapiens, -1.85%; in assay [7] it was 1.48%; in [8], 1.24%; in assay [9], 0.33%.

In the case of `Cc1nc(CN2C[C@@H]3CN(C(=O)c4ccnnc4)C[C@@H]3C2=O)cs1`, the Percent Effect in assay [1] is -4.78%; in assay [2], 5.41%; in assay [3], 6.23%; in [4] it was 4.54%; in the assay with Trypanosoma cruzi, -0.684%; in assay [5], 2.23%. Also, the Percent Effect is 11.6% in assay [6]; -22.8% in the assay filed under Homo sapiens; 3.24% in [7]; 7.69% in assay [8]; 4.63% in assay [9].

`CN(C)CCn1c(=O)oc2ccc(NC(=O)CC(C)(C)C)cc21`: the Percent Effect in assay [1] was -5.92%; in [2], 16%; in [3] it was -6.21%; in assay [4], 19.3%; with Trypanosoma cruzi, 4.38%; in assay [5], 14.1%. The Percent Effect in assay [6] turned out to be 7.67%; in the assay listed under Homo sapiens it was 5.54%; in [7] it was 10.4%; in assay [8] it was 23.5%; in assay [9], 1.52%.

In the case of `CC(C)(C)c1nc(CN2CCCC(Cn3cncn3)C2)cs1` (stereo unspecified), the Percent Effect is -0.434% in assay [1]; 21.6% in assay [2]; -0.165% in assay [3]; -3.27% in [4]; 5% with Trypanosoma cruzi; -17.6% in assay [5]. For the same compound, the Percent Effect in assay [6] is 10.6%; in the assay listed under Homo sapiens it was 3.9%; in assay [7], 1.48%; in assay [8], 18.5%; in [9], -8.38%.

Take `CC1CCN(S(=O)(=O)NCc2ccccc2Cn2cncn2)CC1`: the Percent Effect was -3.83% in assay [1]; 13.9% in assay [2]; 6.66% in [3]; 0.681% in assay [4]; -1.54% in the assay with Trypanosoma cruzi; 3.23% in assay [5]. Further, the Percent Effect is 13.4% in assay [6]; 10.6% in the assay listed under Homo sapiens; 3.12% in assay [7]; 20.2% in assay [8]; -23.4% in assay [9].

With `CC(NC(=O)CCOc1ccccc1Cl)c1nnc2n1CCC2` (stereo unspecified), the Percent Effect in assay [1] was -2.36%; in [2] it was 10.8%; in assay [3], -3.16%; in [4], -0.604%; in the assay on Trypanosoma cruzi, 6.51%; in assay [5], -2%. Besides, the Percent Effect in assay [6] was 5.77%; in the assay listed under Homo sapiens it was 6.7%; in assay [7] it was 5.42%; in assay [8], 16.1%; in assay [9], -6.83%.

Consider `CN1CCN(C(=O)Cc2cccc(F)c2)Cc2cccnc21`, for which the Percent Effect in assay [1] is -3.84%; in [2], 2.6%; in assay [3] it was -0.44%; in [4] it was 1.15%; in the assay with Trypanosoma cruzi, 8.55%; in assay [5], -9.65%. Besides, the Percent Effect in assay [6] was -0.499%; in the assay listed under Homo sapiens it was 6.92%; in assay [7], 2.15%; in [8], 3.7%; in assay [9] it was -6.06%.

For `CN1CCN(Cc2ccccc2CNC(=O)c2ccc(Br)cc2)CC1`, the Percent Effect in assay [1] was -4.93%; in [2] it was 8.11%; in assay [3] it was -2.99%; in assay [4] it was 8.77%; in the assay with Trypanosoma cruzi, 0.0978%; in [5], 1.24%. Also, the Percent Effect is 5.92% in assay [6]; -4.85% in the assay filed under Homo sapiens; 3.23% in [7]; 16.1% in [8]; -1.46% in assay [9].

With `O[C@H]1[C@H](n2cc(-c3ccccc3)nn2)c2ccccc2C12CCNCC2`, the Percent Effect in assay [1] is -1.97%; in assay [2] it was 6.94%; in [3] it was -7.62%; in assay [4], 0.48%; in the assay on Trypanosoma cruzi, 1.65%; in assay [5], -1.77%. Also, the Percent Effect is 10.2% in assay [6]; 12.5% in the assay filed under Homo sapiens; 5.26% in assay [7]; 15.4% in [8]; -2.48% in assay [9].

Take `COCc1cccc(CNC(=O)CN2CCCC2c2noc(C)n2)c1` (stereo unspecified): the Percent Effect in assay [1] was -2.68%; in assay [2], 23.7%; in assay [3], -2.93%; in assay [4], 3.2%; in the assay on Trypanosoma cruzi it was 5.83%; in [5], -2.68%. Also, the Percent Effect in [6] was 15.5%; in the assay filed under Homo sapiens, 1.75%; in assay [7] it was 4.41%; in assay [8], 24.4%; in [9], -13%.

For the origin of these results see ChEMBL document CHEMBL3988442, “University of Dundee, Small-Polar-MMV Screening Library” (2021).
